This note sets out measurements from PubChem BioAssay (NCI).

This is part of a sample that, as a whole, favours compounds with a hit. Of some 83,000 tested, about 20% had one in any assay.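 Percent growth is the endpoint: 0 to 100 indicates growth inhibition (40 means 60% inhibition), 0 means no net growth, and negative values indicate cell death.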 Unmarked numbers belong to inactive results. Calls of active or inactive are those of the source. Rule for the calls: active = growth percent below 10; inactive = the rest.

Some test systems named below: HT29 colon; SNB-75 CNS; SNB-19 CNS; U251 CNS; PC-3 prostate; SK-MEL-5 melanoma; UACC-62 melanoma; LOX IMVI melanoma; SK-MEL-28 melanoma; SK-MEL-2 melanoma; EKVX NSCLC; SN12C renal; UO-31 renal; TK-10 renal; ACHN renal; CAKI-1 renal; CCRF-CEM leukemia; MOLT-4 leukemia; HCT-15 colon; A498 renal.
Common to all, as to test: NCI-60 one-dose screen, 48 h (100 = growth as untreated, 0 = no growth, -100 = all killed)
Common to all, as to settings: 10 µM unless noted

Turning to `N#CC1c2ccccc2C=CN1C(=O)N(c1ccccc1)c1ccccc1` (configuration not stated), the growth in the test on HT29 colon is 57.2%; in the test on SNB-75 CNS it was 68.6%; in the test with SNB-19 CNS it was 98.5%; with U251 CNS, 57.4%; in the test on PC-3 prostate, 60%; in the test on SK-MEL-5 melanoma it was 65.4%. Moreover, the growth was 61.2% in the test on UACC-62 melanoma; 35.6% with LOX IMVI melanoma; 67% with SK-MEL-28 melanoma; 88.2% in the test with SK-MEL-2 melanoma; 102% in the test on EKVX NSCLC; 76.1% in the test with SN12C renal. Further, the growth in the test on UO-31 renal is 36.5%; in the test with TK-10 renal it was 32.1%; in the test on ACHN renal it was 12.3%; in the test with CAKI-1 renal, 2.37% (active); with CCRF-CEM leukemia it was 3.82% (active); in the test on MOLT-4 leukemia it was 3.19% (active).
As for `Cc1nn(-c2ccccc2)c2nc(N)c(C3=NCCO3)nc12`, the growth in the test on HCT-15 colon was 98%; in the test with SNB-75 CNS, 73.1%; in the test with SNB-19 CNS, 100%; in the test on PC-3 prostate it was 81.4%; in the test on SK-MEL-5 melanoma, 97.4%; in the test on UACC-62 melanoma it was 96.5%. In addition, the growth is 94.7% in the test on LOX IMVI melanoma; 103% in the test with SK-MEL-28 melanoma; 111% with SK-MEL-2 melanoma; 96.8% with SN12C renal; 73.5% with UO-31 renal; 128% with TK-10 renal. For the same compound, the growth was 83% with ACHN renal, 78.4% in the test with CAKI-1 renal, 92.1% in the test with A498 renal and 101% with MOLT-4 leukemia.
Regarding `c1ccc2c(-c3nc4ccccc4[nH]3)cccc2c1`, the growth with HCT-15 colon is 27.1%; with SNB-75 CNS, 27.8%; with SNB-19 CNS it was 52.5%; with U251 CNS, 12.5%; with PC-3 prostate, 54.1%; with SK-MEL-5 melanoma, 20.1%. Further, the growth is 32.2% with UACC-62 melanoma; 34.6% in the test with LOX IMVI melanoma; 51.5% in the test with SK-MEL-28 melanoma; 70% in the test on EKVX NSCLC; 47.3% in the test with SN12C renal; 60.5% in the test on UO-31 renal. Besides, the growth in the test on ACHN renal was 52.7%; in the test with CAKI-1 renal, 61.2%; with A498 renal, 29.1%; in the test with CCRF-CEM leukemia, 22.3%; in the test on MOLT-4 leukemia, 11.6%.
Regarding `COc1ccc(-c2cc(-c3cccnc3)nc(S(=O)(=O)CC(=O)Nc3ccc(C)cc3)c2C#N)cc1OC`, the growth was 95.1% in the test on HCT-15 colon; 78.7% in the test with SNB-75 CNS; 94.6% in the test on SNB-19 CNS; 91.7% with U251 CNS; 83.7% in the test with PC-3 prostate; 72% in the test on SK-MEL-5 melanoma. For the same compound, the growth was 99.4% in the test with UACC-62 melanoma; 88.9% in the test on LOX IMVI melanoma; 102% in the test on SK-MEL-28 melanoma; 97.2% with SN12C renal; 59.8% in the test with UO-31 renal; 98.3% in the test with ACHN renal. The growth in the test with CAKI-1 renal was 91.2%; in the test on A498 renal, 57.3%; in the test on CCRF-CEM leukemia, 100%; in the test with MOLT-4 leukemia, 75.2%.
On to `COc1cc(-c2nnc(-c3nc(-c4cc(OC)c(OC)c(OC)c4)n4ccccc34)o2)ccc1N`, for which the growth in the test on HCT-15 colon was 64.5%; with SNB-75 CNS, 75%; with SNB-19 CNS, 77.7%; with PC-3 prostate, 69%; with SK-MEL-5 melanoma it was 56.1%; in the test with UACC-62 melanoma it was 60.9%. In addition, the growth with LOX IMVI melanoma is 56.3%; in the test on SK-MEL-28 melanoma, 97.8%; in the test with EKVX NSCLC, 8.84% (active); in the test on SN12C renal it was 50.4%; in the test with UO-31 renal it was 38.6%; in the test with ACHN renal it was 62.2%. The growth with CAKI-1 renal is 59.3%; with A498 renal, 98.8%; in the test with CCRF-CEM leukemia, 43%; in the test with MOLT-4 leukemia, 64.6%.
Regarding `CN1CCN(CCCCCN=c2cc3c(=O)n(CCCCCN4CCN(C)CC4)c(=O)c4c(NCCCCCN5CCN(C)CC5)cc5c(O)n(CCCCCN6CCN(C)CC6)c(=O)c2c5c4-3)CC1`, the growth was 107% in the test on HCT-15 colon; -8.4% (active) with SNB-75 CNS; 3.84% (active) with SNB-19 CNS; 2.35% (active) in the test with U251 CNS; 12.6% in the test on PC-3 prostate; 44.3% with SK-MEL-5 melanoma. Moreover, the growth in the test on UACC-62 melanoma is 21.9%; in the test on SK-MEL-28 melanoma, -34.8% (active); in the test on EKVX NSCLC, -11.4% (active); in the test with SN12C renal, 5.16% (active); in the test with UO-31 renal it was 115%; in the test with ACHN renal it was 88.5%. In addition, the growth was 102% with CAKI-1 renal, 95.6% in the test with A498 renal, 13.9% in the test on CCRF-CEM leukemia and 25.2% in the test on MOLT-4 leukemia.
For the compound `COc1cc(/C=C2\CN(S(=O)(=O)c3ccc(C)cc3)C/C(=C\c3cc(CN4CCOCC4)c(O)c(OC)c3)C2=O)cc(CN2CCOCC2)c1O`, the growth in the test on HCT-15 colon is -31.3% (active); with SNB-75 CNS, 25.8%; with SNB-19 CNS, 12.9%; in the test on U251 CNS, 15.5%; in the test on PC-3 prostate, 2.79% (active); with SK-MEL-5 melanoma, -63.4% (active). For the same compound, the growth with UACC-62 melanoma was -45.8% (active); with SK-MEL-28 melanoma, -33.2% (active); with EKVX NSCLC, 11.6%; in the test with SN12C renal it was -19.3% (active); with UO-31 renal it was -89.3% (active); in the test with ACHN renal, -82.4% (active). Also, the growth is 9.3% (active) with CAKI-1 renal, 36.5% with A498 renal, 8.78% (active) with CCRF-CEM leukemia and 4.35% (active) in the test on MOLT-4 leukemia.
`CCCCCCCCCCNCCSS(=O)(=O)O`: the growth in the test with HCT-15 colon is 86.4%; in the test with SNB-75 CNS, 96.1%; with SNB-19 CNS, 65.9%; in the test with U251 CNS, 15%; in the test with PC-3 prostate it was 88.7%; in the test on SK-MEL-5 melanoma it was 39.8%. Further, the growth in the test on UACC-62 melanoma was 4.6% (active); in the test with LOX IMVI melanoma, 20.9%; in the test with SK-MEL-28 melanoma, 51.5%; in the test with EKVX NSCLC, 101%; in the test with SN12C renal it was 31.5%; with UO-31 renal, 70.6%. Besides, the growth in the test with ACHN renal was 92.6%; with CAKI-1 renal, 98.8%; with A498 renal it was 101%; with CCRF-CEM leukemia, 50.3%; in the test on MOLT-4 leukemia it was 9.96% (active).
